# In all, about 48,000 compounds went through this assay and about 13,000 (27%) showed an effect of 50% or more. This is one part of the list.
# Tested on: Wolbachia pipientis
# Experiment: Anti-Wolbachia Cell-Based Screen
# Format: functional
# Parameters: scale not given: in the data most compounds retested in dose-response had high values
# Conditions: 5 µM
row,SMILES,Percent Effect
1,CC(O)CN1CCC(CNCc2ccccc2OC(F)(F)F)CC1 (centres undefined),-2.479%
2,CC(=O)c1cn(CC(=O)N2CCC(O)(CO)CC2)c2ccccc12,-13.61%
3,O=C(C[C@H]1[C@H]2CN(C(=O)Cc3ccccn3)C[C@@H]12)Nc1cccnc1,-5.449%
4,Cc1cc(N2CCCC(OC(=O)CCc3cnn(C)c3)C2)nc(C)n1 (centres undefined),0.03167%
5,COc1cc(CN2CC[C@@H](N3CCCCCC3)[C@H](O)C2)cc(Cl)c1OC,100.3%
6,Cc1nn(C)cc1CN1CCN(CC2(c3ccccc3)CC2)CC1,110.9%
7,COc1ccccc1C(=O)N1CC2(COC(C)(C)OC2)C1,-9.843%
8,CC(C)C1CCCN1C(=O)c1ccc(-n2ncc(C#N)c2N)cc1 (centres undefined),-2.457%
9,Cc1cccc(CN2CCCC(c3nccs3)C2)n1 (centres undefined),160.1%
10,Cc1cccc(CN2C[C@@H]3CN(C(=O)c4ccnnc4)C[C@@H]3C2=O)c1,-7.292%
11,Cc1cn(CC(=O)NC2CCN(C(=O)C3CC3)CC2)c2ccccc12,4.79%
12,CC(=O)N1CCOC[C@H](OCC(=O)N(C)C)C1,-10.39%
13,CCOCCCNC(=O)CN(c1ccc(C)c(C)c1)S(C)(=O)=O,99.16%
14,Cc1cc(C2CCCN2C(=O)COc2ccc(CC#N)cc2)on1 (centres undefined),-5.28%
15,COCCn1ccnc1C1CCCN(C(=O)c2ccccc2C#N)C1 (centres undefined),-8.592%
16,CCC(CC)NC(=O)c1ccc2c(c1)C(c1nc[nH]n1)CN2S(C)(=O)=O (centres undefined),-0.8083%
17,Cc1n[nH]c(C)c1NC(=O)CN1CCCC1c1noc(C(C)C)n1 (centres undefined),106.9%

row,SMILES,Percent Effect
1,CN1CC[C@H](N(Cc2ccccc2)C2COC2)C[C@H](O)C1,101.7%
2,CNC(=O)c1ccc(-c2ccc(CNS(=O)(=O)N(C)C)cc2)nc1C,96.06%
3,CCCC(=O)N(CCCN1CCOCC1)c1nc2c(C)ccc(Cl)c2s1.Cl,32.82%
4,Cc1cc(C2CCCN2C(=O)c2ccc(OCC(N)=O)cc2)no1 (centres undefined),5.942%
5,Cc1nc(-c2c(C)noc2C)cc(C2CCN(CC(=O)N(C)C)CC2)n1,77.89%
6,COc1cccc(-n2c(C)cc(C(=O)O)c2C)c1,1.282%
7,CCCc1nc(C)c(C(=O)Nc2cccc(C)n2)s1,125.8%
8,Cn1cc(CN(Cc2ccccc2)CC(O)c2cccs2)cn1 (centres undefined),-0.3984%
9,CC(C)N(C(=O)c1ccnc(OCC(F)(F)F)c1)c1cccnc1,-10.5%
10,O=C(c1ccsc1)N1CCc2c(COCc3ccncc3)cncc2C1,6.158%
11,COc1cc(NC(=O)NC2CCCC2)ccc1N1CCOC1=O,8.686%
12,N#Cc1ccc(NCc2cccc(COC3CCOCC3)c2)nc1,-4.004%
13,CC(C)c1nc(C2CCCN2Cc2ccon2)no1 (centres undefined),78.63%
14,Cc1nsc(N2CCCN(C(=O)NCc3cccnc3)CC2)n1,-3.745%
15,CN(C)c1ccc(NC(=O)N2CCCCCC2c2ccncc2)cn1 (centres undefined),0.3778%
16,Cn1cnc(S(=O)(=O)NCC(C)(O)c2ccc3c(c2)OCO3)c1 (centres undefined),-0.9964%
17,CN(Cc1cccnc1)CC1CNCc2nccn2C1 (centres undefined),-0.6774%

# Reference: ChEMBL document CHEMBL3988442, “University of Dundee, Small-Polar-MMV Screening Library” (2021)
